Compound activity (PubChem BioAssay)
Rows were chosen to be rich in hits. Some 2.5% of all compounds tested hit in one or more screens of this group.
TAG inh: triacylglycerol accumulation inhibition; H9c2 cells, Nile Red lipid (TAG) fluorescence; cells loaded with 200 µM oleic acid; inhibition, % at 12.5 µM; actives 0.66% (n = 230,000);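 active means pattern-corrected inhibition of lipid staining of at least 50% with the nuclear-stain viability signal not falling by more than 50%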;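 further: 0% = DMSO wells and 100% = triacsin C control wells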
CRFR2-BP antag: CRF-BP/CRF-R2 complex antagonism; inhibition, % at 11.8 µM; HEK293 CRF-R2/CRF-BP, CRF-induced calcium fluorescence; actives 0.59% (n = 350,000);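 active means inhibition of the ligand-induced calcium signal above about 50% at the single tested concentration, limit read from the data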
CRFBP-R2 agonist: agonists of human CRF-binding protein/CRF-R2 receptor complex. activation, % at 13.2 µM. actives 0.46% (n = 350,000). AID 588473. HEK293 CRF-R2/CRF-BP, calcium dye fluorescence (FLIPR); percent of saturating CRF peptide response;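 active means activation of at least 50%, plus an integration ratio under a set limit after plate pattern correction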;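 further: plate controls were neutral control wells without compound for no effect and CRF at EC100 for full effect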
SKN-1 block: C. elegans SKN-1 inhibition; C. elegans VP596 Pgst-4::GFP/RFP ratio, acrylamide-induced, 24 h; inhibition, % at 21.8 µM; actives 0.49% (n = 360,000); AID 624304;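 active means interference check ratio from 0.5 to 1.5 plus GFP to RFP signal ratio inhibition reaching or exceeding a fixed threshold, cut at about 30% in these data, passing the limit was not always enough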
Cardio protect: myocardial damage modulation in H9c2 cells | H9c2 cardiomyocytes, H2O2 injury protection, ATPLite, 2 h | protection from H2O2 cell death, % at 20 µM | actives 0.63% (n = 360,000);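 active means compounds giving at least 50% protection of heart cells from peroxide-induced death in the single-dose screen, raw or plate-pattern-corrected value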;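 further: 0% = DMSO wells with peroxide and 100% = DMSO wells without peroxide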
iPSC survival up: increases survival of single human iPS cells; hiPSC single-cell survival, ATPlite luminescence; 100% = ROCK inhibitor wells, 0% = DMSO; survival enhancement, % at 20 µM; actives 0.044% (n = 360,000); AID 602274; in the data active means survival enhancement above about 18%;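 further: cells exposed to compounds for 16 hours before the ATP read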
Numbers without * were called inactive; x = not tested or not shown; ! = not active in a repeat.

SMILES | TAG inh | CRFR2-BP antag | CRFBP-R2 agonist | SKN-1 block | Cardio protect | iPSC survival up
CC(C)c1ccccc1NC(=O)Nc1nnc([C@H]2C[C@H](O)[C@@H](CO)O2)s1 | 3 | x | x | -5 | -1 | -1
CCCCNC(=O)CCc1nc2cccnc2n1Cc1ccc(OC)cc1 | -7 | 69* | -2 | -2 | 3 | 4
O=C(/C=C/c1ccc2ccccc2n1)N1CCN(c2ccccc2)CC1 | 4 | 75* | 0 | -1 | 11 | -1
COc1ccc(C[C@H]2CN3C(=NC[C@@H]3Cc3ccccc3)N2CCNC(=O)c2ccc(C)c(Br)c2)cc1 | 120* | -12 | -1 | -18 | -30 | -5
CCS(=O)(=O)c1ncc(Cl)c(C(=O)Nc2ccc(S(=O)(=O)N(C)c3ccccc3)cc2)n1 | x | 27 | -1 | -7 | -20 | 21*
Cc1c(C(=O)NCc2ccco2)sc(=O)n1Cc1ccc(S(C)(=O)=O)cc1 | 4 | x | x | -1 | 8 | 2
Oc1ccc(O)c(Cc2nc3ccccc3s2)c1 | 7 | 53* | 0 | 6 | -8 | 2
COc1cc(OC)cc(OC(=O)C2CCN(C(=O)c3ccc(Cl)cc3)CC2)c1 | -1 | 8 | -1 | 15 | 9 | 0
Cc1ccc(Cn2c(=N)c(C(=O)NCc3ccco3)cc3c(=O)n4ccccc4nc32)cc1 | 28 | 4 | 7 | 12 | -13 | -2
COc1cccc(COc2cc3ccccc3nc2C)c1 | -92 | 4 | 1 | 45* | -14 | -1
CC(C)c1ccc(-n2cccc2/C=C2/C(=N)N3C=CSC3=NC2=O)cc1 | x | 8 | 0 | 3 | 27 | 2
O=C(Nc1ccccc1)c1cc(C2CCCCN2C(=O)c2ccc3c(c2)CCO3)on1 (stereo unspecified) | 15 | x | x | 9 | 2 | 0
Cc1ccc(C)c(S(=O)(=O)ON2C(=O)c3ccccc3C2=O)c1 | -17 | 63* | 1 | -5 | -6 | -4
COC(=O)C1=C(C)NC(C)=C(C(=O)OC)C1c1ccc(OC(=O)c2ccco2)cc1 | 15 | 13 | -2 | 35* | 6 | 14
CC(C)CN(CC(C)C)c1nn[nH]n1 | 5 | 13 | -1 | -5 | -3 | 0
Cc1csc(N2C(=O)C3C4CCC(O4)C3C2=O)n1 (stereo unspecified) | 4 | 9 | 6 | 2 | 4 | 0
Cc1ccccc1-c1nc(CS(=O)CC(=O)NCc2ccc3c(c2)OCO3)c(C)o1 (stereo unspecified) | x | -8 | -2 | 36* | 7 | 0
Cc1cc(SCC(=O)N/N=C/c2ccc(O)c(O)c2)nc2ccccc12 | 10 | -5 | -1 | 5 | 40 | 1
CC(=O)Nc1ccc(S(=O)(=O)Nc2ccc(-n3cnnn3)cc2)cc1 | -7 | 4 | 0 | 11 | -4 | 0
O=C(CSc1nc(O)c(C2CCCCC2)c(=O)[nH]1)NCC1CCCO1 (stereo unspecified) | 15 | 4 | 0 | 31* | 9 | 1
COc1ccc(S(=O)(=O)N2CC(C(=O)O)Oc3ccc(Cl)cc32)cc1 (stereo unspecified) | x | 15 | -1 | -13 | 1 | 0
CSC1=NSC2=NC(=O)/C(=C\c3coc4ccccc4c3=O)C(=N)N12 | x | -201 | 197* | -30 | -10 | 1
COc1ccc(OC)c(NC(=O)c2[nH]c(C)c(C(C)=O)c2C)c1 | x | 77* | -3 | 12 | 9 | 3
COc1ccc(CC(=O)Nc2nnc(SCc3ccccc3)s2)cc1S(=O)(=O)N1CCOCC1 | -25 | 6 | 0 | 61* | -6 | 4
COc1ccc(C(O)c2ncc(-c3cccc4ccccc34)[nH]2)cc1F (stereo unspecified) | -32 | x | x | 4 | -1 | 0
SMILES | TAG inh | CRFR2-BP antag | CRFBP-R2 agonist | SKN-1 block | Cardio protect | iPSC survival up
Cn1nc([N+](=O)[O-])nc1Oc1ccc(C(C)(C)C)cc1 | x | 76* | -3 | -2 | -8 | 2
Cc1c(C(=O)NCc2ccc(C(C)C)cc2)sc(=O)n1Cc1cccc(F)c1 | -23 | x | x | 20 | -1 | -2
CC(C)Oc1ccc(/C=N/NC(=O)C(CSCc2ccccc2)NC(=O)c2ccc([N+](=O)[O-])cc2)cc1 (stereo unspecified) | 54* | -46 | 104* | 0 | 2 | 4
COC(=O)[C@]12CCCCC=C1N(Cc1ccc3c(c1)OCO3)C(=O)[C@H](CC(=O)NCc1cccc3ccccc13)C2 | x | x | x | 8 | x | x
Cc1ccccc1Oc1cc(NC(=O)CCCn2nc(C)c([N+](=O)[O-])c2C)cc([N+](=O)[O-])c1 | x | 51* | 7 | -2 | -7 | -1
CN(C)CCCN1c2ccccc2Sc2ccc(Cl)cc21 | 50*! | -7 | 0 | 1 | 27 | 0
CN(C)CCCN1c2ccc3ccccc3c2Sc2cccc(Cl)c21 | 38 | -33 | 1 | 10 | 2 | 1
CC1CCc2c(C(=O)Nc3ccccn3)csc2C1 (stereo unspecified) | 6 | 57* | -1 | 29 | -15 | -1
Cc1sc(NC(=O)c2ccco2)c(C(c2cccnc2)N2CCN(C)CC2)c1C (stereo unspecified) | 32 | -19 | 4 | 17 | 23 | -4
C/C(=N/OCc1ccc(Br)cc1)c1ccccn1 | x | -1 | -1 | 54* | -13 | -3
CC(C)CCNC(=O)C1(C)CCN1Cc1ccc2ccccc2c1 (stereo unspecified) | -10 | x | x | 12 | -11 | -1
COc1ccc(-c2csc(NC(=O)c3cccc(N4C(=O)CCC4=O)c3)n2)cc1OC | 8 | -3 | 3 | 11 | 85* | -1
C[C@H](CO)N1C[C@H](C)[C@@H](CN(C)C(=O)Nc2ccc(F)cc2)Oc2cc(Br)ccc2S1(=O)=O | 14 | -7 | 0 | 11 | -5 | -1
CCOc1ccc(S(=O)(=O)n2nnc3ccccc32)cc1C | x | -6 | 2 | x | x | x
Cc1[nH]c2ccccc2c1C(=O)C(=O)NC1CC(=O)N(c2ccc(F)cc2)C1 (stereo unspecified) | 11 | -13 | 1 | -4 | 0 | 0
N#Cc1cc(-c2cccc(Cl)c2)c[nH]c1=O | 7 | 17 | 1 | -4 | 7 | 2
O=C(N=C1SC2CS(=O)(=O)CC2N1c1ccccc1C(F)(F)F)C1CCCO1 (stereo unspecified) | x | 5 | 0 | 3 | 4 | 0
COc1cc2sc3ccc(C#Cc4ccc(N)cc4)cc3c(=O)c2cc1OC | 35 | -2 | 2 | 40* | 9 | 0
O=C(CN1C(=O)CCC1=O)Nc1nc(-c2ccc3ccccc3c2)cs1 | 20 | -22 | 1 | 1 | -4 | -3
CC(OC(=O)CCNS(=O)(=O)c1ccccc1)C(=O)Nc1ccc(S(=O)(=O)N2CCCCC2)cc1 (stereo unspecified) | -1 | -11 | 3 | 6 | -22 | -3
